Results reported in article PMC5540273 (PLoS ONE, 2017).

Key:
Settings in all cases: concentration: 1 μM, replicates: in singlicate; n = 1
AAK1 = system: AAK1
ABL1-nonphosphorylated = system: ABL1-nonphosphorylated
ABL1-phosphorylated = system: ABL1-phosphorylated
ABL2 = system: ABL2
ACVR1B = system: ACVR1B
ACVR1 = system: ACVR1
ACVR2A = system: ACVR2A
ACVR2B = system: ACVR2B
ACVRL1 = system: ACVRL1
ADCK3 = system: T1, ADCK3
T1 construct: gene CABC1

ADCK4 = system: ADCK4
AKT1 = system: AKT1
AKT2 = system: AKT2
AKT3 = system: AKT3
ALK = system: ALK
AMPK-alpha1 = system: T2, AMPK-alpha1
T2 construct: gene PRKAA1

AMPK-alpha2 = system: T3, AMPK-alpha2
T3 construct: gene PRKAA2

ANKK1 = system: ANKK1
ARK5 = system: T4, ARK5
T4 construct: gene NUAK1

ASK1 = system: T5, ASK1
T5 construct: gene MAP3K5
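Note: KINOMEscan kinase panel screen.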

Structure (SMILES)	%Inh (AAK1) [%]	%Inh (ABL1-nonphosphorylated) [%]	%Inh (ABL1-phosphorylated) [%]	%Inh (ABL2) [%]	%Inh (ACVR1B) [%]	%Inh (ACVR1) [%]	%Inh (ACVR2A) [%]	%Inh (ACVR2B) [%]	%Inh (ACVRL1) [%]	%Inh (ADCK3) [%]	%Inh (ADCK4) [%]	%Inh (AKT1) [%]	%Inh (AKT2) [%]	%Inh (AKT3) [%]	%Inh (ALK) [%]	%Inh (AMPK-alpha1) [%]	%Inh (AMPK-alpha2) [%]	%Inh (ANKK1) [%]	%Inh (ARK5) [%]	%Inh (ASK1) [%]
Cc1ccc(C)c(NC(=O)Nc2ccc(C)c(-c3ccc(C(=O)Nc4ccncc4)cc3)c2)c1 [GSK1398473]	11	0	0	14	0	18	0	3	0	14	25	0	0	0	38	15	0	0	17	0
Cn1cc(-c2ccc3c(c2)CCN3C(=O)Cc2cc(F)cc(F)c2F)c2c(N)ncnc21 [GSK2634140]	0	82	29	57	15	0	0	0	0	6	19	0	0	0	8	18	13	12	20	0
CC(C)(C)c1ccc(C(=O)Nc2cn3cc(-n4ccnc4)ccc3n2)cc1	12	44	21	22	7	0	10	8	0	2	19	6	0	0	0	14	0	82	2	80
COc1cc(Nc2nccc(N3CCC(NC(=O)Nc4ccc5c(c4)OCO5)C3)n2)cc(OC)c1OC (centres unmarked) [GSK1379766]	66	0	0	0	0	11	0	0	0	0	69	0	2	0	63	2	10	36	24	4
c1ccc(Oc2ccc(Nc3ccnc4cc(-c5ccc(CN6CCCCC6)o5)ccc34)cc2)nc1 [GW567143]	0	85	24	24	0	0	32	0	0	0	8	0	14	0	26	0	0	9	12	0
Cl.Cl.NCC(NC(=O)c1cc(-c2cccnc2)c(-c2ccnc3[nH]ccc23)s1)c1ccccc1 (centres unmarked) [GSK1323434]	59	54	37	30	0	19	0	0	0	97.5	71	7	10	86	23	0	0	0	0	0
CC(C)NCC(Cc1ccccc1)NC(=O)c1cc(Br)c(-c2ccnc3[nH]ccc23)s1.Cl.Cl (centres unmarked) [GSK1383281]	25	0	14	5	0	0	0	0	0	14	87	90	73	86	32	57	41	17	62	0
